Screening results: PubChem, National Center for Advancing Translational Sciences (NCATS)
Cycloheximide cs – counter-screen hit for Shiga toxin inhibitors, cycloheximide; actives 12% (n = 300,000); max response, %; AID 2314; cell reporter, cycloheximide protein synthesis inhibition counterscreen; in the data active means max response mostly above about 13%, no sharp cut-off; inactive means mostly below about 14%; further: read at 38.3 µM for the half of the compounds with a filed dose; 0% is about no effect
Pf growth 96h – P. falciparum growth inhibition at 96 hour, primary screen for plastid delayed-death inhibitors; P. falciparum luciferase reporter growth, 96 h; Potency, µM (series often up to 28.7 µM), for inactives: at the top dose activity change, negative = inhibition, hits mostly inhibitors; actives 6.9% (n = 320,000); AID 504834; further: potency means the concentration at half of the fitted maximal effect; on the % scale 0 is the no-effect control and ±100 the full control effect
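Plates of compound plus infected erythrocytes (2% hematocrit, 0.05% parasitemia final) incubate 96 hours, 37 C, 5% CO2. Detection reagent added; reduced luminescence from the parasites' luciferase reporter flags inhibition.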
SARS PLpro yeast – blocks SARS-CoV papain-like protease in a yeast assay | S. cerevisiae expressing SARS-CoV PLpro, growth rescue | actives 0.19% (n = 330,000) | Potency, µM (titrated, usually from 32.9 µM), inactives show at the highest dose activity, positive = growth rescue, hits mostly activators; calls by dose curve; further: potency means the concentration at half of the fitted maximal effect; 0% is about no effect; nearly all actives have a fitted effect of over 55% in size
NS1 function inh – inhibitors of influenza NS1 protein function; Potency, µM (titrated, usually from 46.1 µM), without a hit: at the highest dose activity, positive = more growth; actives 0.4% (n = 270,000); AID 2326; calls by dose curve; further: potency means the concentration at half of the fitted maximal effect; actives are rising curves; nearly all actives have a fitted effect of over 50% in size
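Compounds were scored for reversing the slow growth caused by influenza A NS1 in S. cerevisiae, measured by optical density at 600 nm. Assay medium contained 2% galactose at pH 6.0; NS1-free yeast of the same strain were the positive control.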
Shiga inhibitor – blocks Shiga toxin action in Vero cells | Vero cells, Shiga toxin protein synthesis inhibition reporter | inhibition, % at 38.7 µM | actives 9.2% (n = 290,000); in the data active means inhibition mostly above about 28%, no sharp cut-off; inactive means mostly below about 43%; further: 0% is about no effect
Pf growth 48h – P. falciparum growth inhibition at 48 hours (one generation). actives 5.9% (n = 310,000). P. falciparum luciferase growth in erythrocytes, 48 h. Potency, µM (top dose mostly 28.7 µM), for the others: at the top dose activity change, negative = inhibition, most hits filed as inhibitors; further: potency means the concentration at half of the fitted maximal effect; on the % scale 0 is the no-effect control and ±100 the full control effect
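Cell-based growth assay: transgenic P. falciparum expressing firefly luciferase, cultured in red cells within RPMI 1640 containing 0.5% w/v Albumax, 24 mM bicarbonate and gentamycin. A drop in luciferase activity indicates inhibition.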
* marks the source's active call; other numbers are inactive results; u = inconclusive; x = not tested or not shown; [ ] = another dose, or the depositor's remark. Compounds with a hit are over-represented: about 21% of the library has one in this group of screens. Unless noted, the call rests on the fitted dose curve; in most records, active means well fitted inhibition curve with a large enough effect; inconclusive means small, poorly fitted or top-dose-only effect, or another doubt; inactive means no such curve, though single readings can be large or run the other way.

SMILES	Cycloheximide cs	Pf growth 96h	SARS PLpro yeast	NS1 function inh	Shiga inhibitor	Pf growth 48h
COc1cc(SC)ccc1C(=O)Nc1ccc(Cl)cn1	32.7*	u	-1.0%	-4.5%	76.9*	-1.5%
Cc1nnc(S(=O)(=O)c2ccc(N=Nc3c(N)nc(N)nc3N)cc2)s1	x	x	x	2.2%	x	x
CCOC(=O)N1CCC(NC(=O)c2oc3c(F)cccc3c2C)CC1	64.6*	-0.3%	2.9%	4.5%	62.2*	44.5%
CC(C)Nc1nnc(SCC(=O)Nc2ccc(F)cc2)s1	5.9	-28.8%	4.2%	-4.2%	8.8	u
O=C(COc1ccc(F)cc1)N1CCC(c2ccccc2)C1 (configuration not stated)	42.7*	u	-18.7%	-8.4%	58.4*	156.7%
S=C(NCc1ccco1)Nc1ccc(N2CCOCC2)cc1	20.2*	-103.0%	-4.5%	2.4%	17.3	23.1%
CN(C)S(=O)(=O)N1CCC(Oc2ccc(C(=O)NCCc3cscn3)cc2)CC1	-2.3	u	4.6%	-0.3%	-5.3	10.4%
O=C(O)CSc1cc(NS(=O)(=O)c2cccc([N+](=O)[O-])c2)c2ccccc2c1O	12.9*	u	-6.4%	-6.9%	10.9	10.4µM*
O=C(CSc1nc2ccccc2s1)Nc1ccc(N2CCOCC2)c(Cl)c1	1.0	u	-26.6%	8.9%	12.0	16.9%
Cc1cc(C)c2nc(N3CCC(C(=O)NCC4CCCO4)CC3)sc2c1 (configuration not stated)	21.0*	4.6%	18.2%	-9.7%	25.0	2.6%
O=C(Cc1cccs1)Nc1ccc(F)c(F)c1	-2.4	u	-4.9%	-10.2%	-3.5	9.4%
CC(C)(C)C1CCc2c(sc(NC(=O)c3ccco3)c2C(N)=O)C1 (configuration not stated)	14.9*	u	6.0%	u	24.1	77.0%
Cc1ccc(S(=O)(=O)Nc2ccc(F)cc2)cc1C(=O)N1CCOCC1	x	x	-0.5%	x	x	x
O=C(Nc1ccccc1N1CCCC1)c1cc(Cl)ccc1Cl	-1.6	0.0%	-1.2%	-4.2%	-3.6	u
OCC[n+]1c2ccccc2nc2ccc(N3CCOCC3)cc21	-2.4	0.262µM*	-3.1%	4.5%	15.0	0.329µM*
O=C(NCc1ccco1)c1cc(-c2ccccc2)nc2ccccc12	23.7*	120.7%	-11.9%	-57.6%	53.1	u
COc1ccccc1CNC(=O)c1ccc(Cl)c(NC2=NC3CS(=O)(=O)CC3S2)c1 (configuration not stated)	0.6	-20.3%	-5.4%	9.2%	15.1	-0.4%
Cc1c(Cl)cccc1NC(=O)c1cc(-c2ccccc2O)n[nH]1	18.4*	u	-0.1%	-6.3%	35.6	x
COc1ccc(N(C)S(=O)(=O)c2cccc(C(=O)NC3CCCCC3C)c2)cc1 (configuration not stated)	17.0	u	-2.4%	x	32.3	u
Cc1ccc(-c2noc(CN(C)C(=O)c3ccoc3C)n2)cc1	19.4*	-2.9%	-7.6%	-17.2%	88.5*	19.7%
NC(=O)c1cccnc1Nc1ccccc1F	28.9*	103.3%	-7.6%	-15.5%	28.0*	68.2%
Cc1ccc(-n2nc3c(=O)n(CCCC(=O)NCCc4ccccc4Cl)nc(C)c3c2C)cc1	11.1	x	x	x	-3.3	x
CC(=O)Oc1ccc(C(=O)Nc2cc(C)on2)cc1	29.6*	105.2%	0.6%	-13.1%	87.9*	72.6%
Cc1ccc(-n2c(SCC(=O)NCCN3C(=O)CSC3=O)nnc2-c2ccccc2)cc1	3.9	14.7µM*	-12.0%	-2.4%	13.5	-10.8%
CCNS(=O)(=O)c1ccc(CCC(=O)N2CCc3ccccc3C2)cc1	-4.4	u	1.2%	4.9%	x	-1.8%
SMILES	Cycloheximide cs	Pf growth 96h	SARS PLpro yeast	NS1 function inh	Shiga inhibitor	Pf growth 48h
COc1ccc(/C(=N\Nc2ccccc2C(=O)O)c2ccccc2)cc1	28.9*	u	-3.7%	x	169.0*	60.1%
N#Cc1cc2c(nc1SCC(N)=O)CCCCC2	17.8*	135.4%	-2.8%	10.4%	107.1	x
COc1ccccc1[C@@H]1C(c2cccc(Cl)c2)=NN(c2ccccc2)[C@H]1C(=O)N1CCOC1=O	9.4	10.4µM*	-7.3%	15.1%	11.5	14.7µM*
Cc1ccc(C2C(C(=O)c3cccs3)=C(O)C(=O)N2c2cccc(C)n2)cc1 (configuration not stated)	17.1*	34.0%	-2.0%	0.1%	70.4*	13.8%
Cn1cc(CN2CCCC(C(=O)Nc3ccc(-c4cccc(F)c4)cc3)C2)cn1 (configuration not stated)	0.9	0.1%	-1.1%	-1.9%	-6.7	u
S=C(NCc1ccco1)Nc1cccc(Cl)c1	12.2	38.9%	-8.6%	-6.0%	32.0*	-11.2%
CCOC(=O)/C(C#N)=C1/C=CN(c2ccc(C)cc2)C=N1	29.5*	15.2%	10.6%	2.7%	64.1*	x
CNC(=S)N1CCC(Cc2ccccc2)CC1	1.0	1.9%	3.2%	-5.3%	-10.0	u
COc1ccccc1-n1c(CCC(=O)O)ccc1-c1ccccc1	31.9*	1.8%	-6.8%	4.6%	35.8*	0.9%
O=C(NCc1cccnc1)c1ccc(Cn2c(=S)[nH]c3ccc(Br)cc3c2=O)cc1	10.2	u	-1.3%	x	13.3	u
Cc1ccc(S(=O)(=O)N2CCN(C(=O)CSC(=S)N3CCCC3)CC2)c(C)c1	x	u	-3.9%	x	x	u
CC1(C)Cc2c(c(N3CCOCC3)nc3sc(C(=O)Nc4ccc(Cl)cc4)c(N)c23)CO1	7.6	u	-1.0%	11.4%	-11.0	u
Cc1ccc(N2CC(C(=O)Nc3ccc4c(c3)OCCO4)CC2=O)cc1C (configuration not stated)	16.4	33.9%	1.1%	0.1%	52.8*	47.2%
CCN(CC)C(=O)[C@H]1C[C@H](CC(=O)NCc2ccc(OC)c(OC)c2)C(=O)N2CCc3c([nH]c4ccc(Cl)cc34)[C@]12C	x	x	1.9%	x	x	x
CCCCCC(=O)NCc1c(C(F)(F)F)nn(C)c1N1CCOCC1	-2.4	u	-1.2%	-1.8%	-3.0	24.8%
NNC(=O)c1cnn(-c2ccccc2)c1-n1cccc1	-1.6	82.1%	4.2%	x	18.8	10.7%
CCOC(=O)CC(=O)CSc1nc2c(cc1C#N)CCCCCC2	-1.7	1.17µM*	-2.0%	3.9%	13.2	2.33µM*
COc1ccc(C(=O)Nc2cc(C)on2)cc1	27.0*	0.2%	-1.5%	-15.5%	46.9	123.4%
Cc1cc(C(=O)Nc2cccc(-c3ccc(N4CCOCC4)nn3)c2)ccc1[N+](=O)[O-]	x	10.4µM*	-2.0%	x	x	u
CCC(C(=O)NC1CCCC1)N(Cc1ccco1)C(=O)Cn1nnc(-c2ccc(C)cc2)n1 (configuration not stated)	2.8	9.28µM*	-1.3%	-32.7%	8.1	u
